In PubChem BioAssay AID1502 (Sanford-Burnham Center for Chemical Genomics, 2009):
The list shows a part of the results. Values without a mark were called inactive. The source made the active and inactive calls. Rule as the data show it: active = inhibition above about 40%; inactive = the rest.

Biological target: Runt-related transcription factor 1 (Homo sapiens) + Core-binding factor subunit beta (Homo sapiens) (UniProt Q01196+Q13951)
Experiment: Runt domain/CBFb interaction disruptors – biochemical, TR-FRET (AID 1502)
Conditions: TR-FRET RUNX1 Runt domain-CBFb binding; at 20 µM; stronger effect = higher value

Sequence of Runt-related transcription factor 1 (Homo sapiens) + Core-binding factor subunit beta (Homo sapiens) (Q01196 whole entry, looked up, the tested form may be a part): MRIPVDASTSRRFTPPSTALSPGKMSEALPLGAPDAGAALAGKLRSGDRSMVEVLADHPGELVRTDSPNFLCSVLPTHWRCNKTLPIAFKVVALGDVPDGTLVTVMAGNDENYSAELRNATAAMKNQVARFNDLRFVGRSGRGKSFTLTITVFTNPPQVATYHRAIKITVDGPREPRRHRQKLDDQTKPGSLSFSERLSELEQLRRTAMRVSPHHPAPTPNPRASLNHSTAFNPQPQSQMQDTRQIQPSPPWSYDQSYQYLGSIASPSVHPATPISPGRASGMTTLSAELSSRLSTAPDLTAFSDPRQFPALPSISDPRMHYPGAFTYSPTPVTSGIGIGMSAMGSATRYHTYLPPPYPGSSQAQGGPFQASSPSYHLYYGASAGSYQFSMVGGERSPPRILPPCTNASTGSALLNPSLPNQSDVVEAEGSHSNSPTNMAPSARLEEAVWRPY
Sequence of Runt-related transcription factor 1 (Homo sapiens) + Core-binding factor subunit beta (Homo sapiens) (Q13951 whole entry, looked up, the tested form may be a part): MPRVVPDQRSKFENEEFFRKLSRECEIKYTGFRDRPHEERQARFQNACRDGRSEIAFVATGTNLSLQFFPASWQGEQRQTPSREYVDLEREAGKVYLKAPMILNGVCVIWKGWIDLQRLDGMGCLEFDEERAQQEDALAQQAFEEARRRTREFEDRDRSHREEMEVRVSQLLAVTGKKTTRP

Point of comparison: `N#Cc1c(N)n(CCOC(=O)c2ccc(Cl)cc2)c2nc3ccccc3nc12`, inhibition 4%. Against it:
- COc1ccc(C2C(C#N)=C(N)Oc3cc(N)ccc32)cc1OC (stereo unspecified) — lower, -6.8%
- CC(C)(C)OC(=O)c1c(N)n(CCCN2CCCC2=O)c2nc3ccccc3nc12 — higher, 34.4%
- COc1c(O)ccc2c1CN1CCc3cc4c(cc3C1C2)OCO4 (stereo unspecified) — higher, 20.3%
- CC(C)Cn1c(CCC(=O)O)ccc1-c1cccs1 — higher, 17%
- CC(C)Oc1ccc(/C=C(\NC(=O)/C=C/c2ccco2)C(=O)NCCc2nc3ccccc3[nH]2)cc1 — lower, -3.3%
- CCN1/C(=C/C(=S)Nc2ccccc2)Sc2ccccc21 — lower, -2.1%
- Cc1cc(F)ccc1S(=O)(=O)Nc1ncnc2scc(-c3ccc(F)cc3)c12 — lower, -13.5%
- Cc1ccc(-c2cn3cc([N+](=O)[O-])ccc3n2)cc1 — lower, -11.5%
- N#CC1=C(N)Oc2cc(O)ccc2C1C1CCCCC1 (stereo unspecified) — lower, -0.9%
- Cc1cccc(-n2c(N)c(C(=O)N3CCN(C)CC3)sc2=S)c1 — higher, 18.2%
- CCCN1C2=C(C(=O)CCC2)C(c2ccc(O)c(Br)c2)C2=C1CCCC2=O — higher, 29.9%

`O=c1[nH]c2ccccc2n2c(-c3ccccc3)nnc12` was tested, and the inhibition was 66.7% (active).
With `CCOc1cccc(/C=N/N2C(=O)CSC2=S)c1O` the inhibition was 77.6% (active).
`Brc1ccc(CSc2ccc(-c3ccco3)nn2)cc1` was tested, and the inhibition was 73.7% (active).
For `COCC(C)OC(=O)c1c(N)n(CCCN2CCOCC2)c2nc3ccccc3nc12` (stereo unspecified), the inhibition was 53.2% (active).
